# Inconclusive results are not listed. Unmarked numbers belong to inactive results. Activity calls are given as the source filed them. The call rests on the fitted dose curve; in most records, active means well fitted cell-killing curve with a large enough effect; inconclusive means small, poorly fitted or top-dose-only effect; inactive means no such curve, though single readings can be large or run the other way.
# Assay: qHTS of pediatric cancer cell lines to identify multiple opportunities for drug repurposing: Primary screen for Rh30 cells (AID 1347107); further: nearly all actives have a fitted effect of over 75% in size; on activity change, negative = cytotoxic: on the % scale 0 is the no-effect control and ±100 the full control effect
# Conditions: Rh30 rhabdomyosarcoma viability, CellTiter-Glo luminescence, 48 h; series mostly up to 46 µM; activity change, negative = cytotoxic: at the top concentration
# In short: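 Cells (500-1,000/well) in growth media were settled 5 h at 37 degrees C, then given compounds for 48 h. Viability was read as CellTiter-Glo luminescence. Primary runs used MIPE at 11 points (0.78 nM-46 µM) and NPC at 8 points (0.59 nM-46 µM); follow-ups used 11 points.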
# Potency means the concentration at half of the fitted maximal effect.
SMILES,"activity change, negative = cytotoxic",Potency
CC1COC2(CCN(c3nc(=O)c4cc(C(F)(F)F)cc([N+](=O)[O-])c4s3)CC2)O1 (stereo not given),14.5%,
COc1ccc(C(=O)CC2(O)C(=O)Nc3c(Cl)ccc(Cl)c32)cc1 (stereo not given),-1.16%,
CN1CC[C@@H](c2c(O)cc(O)c3c(=O)cc(-c4ccccc4Cl)oc23)[C@@H](O)C1,-9.42%,
Nc1nc(-c2nn(Cc3ccccc3F)c3ncccc23)nc(N)c1N1CCOCC1,9.94%,
NC(=O)c1c(OCc2c(F)cc(Br)cc2F)nsc1NC(=O)NCCCCN1CCCC1,,20.9 µM (active)
CCN1CCN(CC(=O)Nc2ccc(-c3cccc4c(=O)cc(N5CCOCC5)oc34)c3sc4ccccc4c23)CC1,,10.5 µM (active)
COCCn1c2c([n+](Cc3cnccn3)c1C)C(=O)c1ccccc1C2=O,,0.0148 µM (active)
O=C(CCCCCCC(=O)Nc1ccc([C@H]2O[C@@H](CSc3nc(-c4ccccc4)c(-c4ccccc4)o3)C[C@@H](c3ccc(CO)cc3)O2)cc1)NO,,14.8 µM (active)
O=C(C=Cc1c(C(=O)O)[nH]c2cc(Cl)cc(Cl)c12)Nc1ccccc1,21.2%,
CN(C)CC=CC(=O)Nc1cc2c(Nc3ccc(F)c(Cl)c3)ncnc2cc1O[C@H]1CCOC1,,14.8 µM (active)
O=C(CCCCCCNC(=O)c1cnc(N(c2ccccc2)c2ccccc2)nc1)NO,,14.8 µM (active)
COc1cccc2c(NCc3ccccc3)nc(-n3c(N)nc4ccccc43)nc12,,14.8 µM (active)
CN1CCC(CNc2ccc3ncc(-c4cccc(OC(F)(F)F)c4)n3n2)CC1,,23.5 µM (active)
COC(=O)[C@]12CCC(C)(C)C[C@@H]1[C@@H]1C(=O)C=C3[C@@]4(C)C=C(C#N)C(=O)C(C)(C)[C@@H]4CC[C@@]3(C)[C@]1(C)CC2,,1.48 µM (active)
Cc1cc(Nc2cc(N3CCN(C)CC3)nc(C=Cc3ccccc3)n2)n[nH]1,,34 µM (active)
CCOc1ccccc1OCCNC(C)Cc1ccc(OC)c(S(N)(=O)=O)c1 (stereo not given),16.3%,
CC(C)Nc1cc(C(F)(F)F)cc2nc(NC(=O)c3cccnc3)nn12,12%,
C1=CCOCc2cc(ccc2OCCN2CCCC2)Nc2nccc(n2)-c2cccc(c2)OCC1,,14.8 µM (active)

SMILES,"activity change, negative = cytotoxic",Potency
COc1cc2c(Oc3ccc(-c4cnc(Nc5ccc(F)cc5)n(C)c4=O)cc3F)ccnc2cc1OCCCN1CCOCC1,,9.35 µM (active)
Cc1ccc(NC(=O)C2(c3ccc4c(c3)OC(F)(F)O4)CC2)nc1-c1cccc(C(=O)O)c1,-8.74%,
CN1CCN(Cc2ccc(NC(=O)Nc3ccc(Oc4cc(NC(=O)C5CC5)ncn4)cc3)cc2C(F)(F)F)CC1,,20.9 µM (active)
CC(C)(O)CCc1ccc(OCc2cc(-c3cccc(OC(F)F)c3)c3ncccc3c2)cc1,21.7%,
CCCNC(=O)Nc1ccc(Oc2ncnc3cc(OC)c(OC)cc23)cc1Cl,10.4%,
COc1cc(C)c(Sc2cnc(NC(=O)c3ccc(CNC(C)C(C)C)cc3)s2)cc1C(=O)N1CCN(C(C)=O)CC1 (stereo not given),,8.33 µM (active)
CNC(=O)c1ccc(-c2cnc3ncc(Cc4ccc5ncccc5c4)n3n2)cc1F,-8.03%,
Cc1[nH]nc2ccc(-c3cncc(OC[C@@H](N)Cc4ccccc4)c3)cc12,-28.2%,
O=C(O)CO.[NH2-].[NH2-].[Pt+2],28%,
C[C@@]12O[C@@H](C[C@]1(O)CO)n1c3ccccc3c3c4c(c5c6ccccc6n2c5c31)CNC4=O,-26.6%,
Nc1nccc(Oc2ccc(NC(=O)c3c[nH]cc(-c4ccc(F)cc4)c3=O)cc2F)c1Cl,-21%,
C=CC(=O)Nc1cc2c(Nc3ccc(F)c(Cl)c3)ncnc2cc1C#CC(C)(C)N1CCN(C)CC1,,11.8 µM (active)
Nc1ncnc2c1c(-c1cnc3[nH]ccc3c1)nn2C1CCCC1,,2.09 µM (active)
O=c1[nH]c(=O)n(C2CCCO2)cc1F (stereo not given),14.1% [at 92.7 µM],
O=c1c2ccccc2nc2n1CCc1c-2[nH]c2ccccc12,13.2%,
Clc1cccc(-c2nnnn2Cc2cccnc2)c1Cl,6.95%,
Cc1cc(Nc2cc(N3CCN(C)CC3)nc(Sc3ccc(NC(=O)C4CC4)cc3)n2)n[nH]1,,18.7 µM (active)

# Assay: qHTS of pediatric cancer cell lines to identify multiple opportunities for drug repurposing: Primary screen for Rh41 cells (AID 1347108); further: nearly all actives have a fitted effect of over 70% in size;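 on activity change, negative = cytotoxic: luminescence drop marks cytotoxic hits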
# Conditions: Rh41 rhabdomyosarcoma viability, CellTiter-Glo luminescence, 48 h; series mostly up to 46 µM; activity change, negative = cytotoxic: at the top concentration
# In short: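 ATP-based luminescence (CellTiter-Glo) quantifies viability after a 48-hour exposure. Compounds are dosed across 8 or 11 final concentrations; DMSO and 2.3 µM bortezomib serve as controls.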
SMILES,"activity change, negative = cytotoxic",Potency
CC1COC2(CCN(c3nc(=O)c4cc(C(F)(F)F)cc([N+](=O)[O-])c4s3)CC2)O1 (stereo not given),27.5%,
COc1ccc(C(=O)CC2(O)C(=O)Nc3c(Cl)ccc(Cl)c32)cc1 (stereo not given),,3.72 µM (active)
CN1CC[C@@H](c2c(O)cc(O)c3c(=O)cc(-c4ccccc4Cl)oc23)[C@@H](O)C1,,0.296 µM (active)
Nc1nc(-c2nn(Cc3ccccc3F)c3ncccc23)nc(N)c1N1CCOCC1,5.95%,
NC(=O)c1c(OCc2c(F)cc(Br)cc2F)nsc1NC(=O)NCCCCN1CCCC1,,18.7 µM (active)
CCN1CCN(CC(=O)Nc2ccc(-c3cccc4c(=O)cc(N5CCOCC5)oc34)c3sc4ccccc4c23)CC1,,1.66 µM (active)
COCCn1c2c([n+](Cc3cnccn3)c1C)C(=O)c1ccccc1C2=O,,0.0469 µM (active)
O=C(CCCCCCC(=O)Nc1ccc([C@H]2O[C@@H](CSc3nc(-c4ccccc4)c(-c4ccccc4)o3)C[C@@H](c3ccc(CO)cc3)O2)cc1)NO,,9.35 µM (active)
O=C(C=Cc1c(C(=O)O)[nH]c2cc(Cl)cc(Cl)c12)Nc1ccccc1,31.9%,
CN(C)CC=CC(=O)Nc1cc2c(Nc3ccc(F)c(Cl)c3)ncnc2cc1O[C@H]1CCOC1,,7.43 µM (active)
O=C(CCCCCCNC(=O)c1cnc(N(c2ccccc2)c2ccccc2)nc1)NO,,9.35 µM (active)
COc1cccc2c(NCc3ccccc3)nc(-n3c(N)nc4ccccc43)nc12,,18.7 µM (active)
CN1CCC(CNc2ccc3ncc(-c4cccc(OC(F)(F)F)c4)n3n2)CC1,,18.7 µM (active)
COC(=O)[C@]12CCC(C)(C)C[C@@H]1[C@@H]1C(=O)C=C3[C@@]4(C)C=C(C#N)C(=O)C(C)(C)[C@@H]4CC[C@@]3(C)[C@]1(C)CC2,,1.18 µM (active)
Cc1cc(Nc2cc(N3CCN(C)CC3)nc(C=Cc3ccccc3)n2)n[nH]1,,10.8 µM (active)
CCOc1ccccc1OCCNC(C)Cc1ccc(OC)c(S(N)(=O)=O)c1 (stereo not given),8.02%,
CC(C)Nc1cc(C(F)(F)F)cc2nc(NC(=O)c3cccnc3)nn12,-8.72%,
C1=CCOCc2cc(ccc2OCCN2CCCC2)Nc2nccc(n2)-c2cccc(c2)OCC1,,5.9 µM (active)

SMILES,"activity change, negative = cytotoxic",Potency
COc1cc2c(Oc3ccc(-c4cnc(Nc5ccc(F)cc5)n(C)c4=O)cc3F)ccnc2cc1OCCCN1CCOCC1,,4.69 µM (active)
Cc1ccc(NC(=O)C2(c3ccc4c(c3)OC(F)(F)O4)CC2)nc1-c1cccc(C(=O)O)c1,,0.296 µM (active)
CN1CCN(Cc2ccc(NC(=O)Nc3ccc(Oc4cc(NC(=O)C5CC5)ncn4)cc3)cc2C(F)(F)F)CC1,,0.469 µM (active)
CC(C)(O)CCc1ccc(OCc2cc(-c3cccc(OC(F)F)c3)c3ncccc3c2)cc1,6.95%,
CCCNC(=O)Nc1ccc(Oc2ncnc3cc(OC)c(OC)cc23)cc1Cl,4.22%,
COc1cc(C)c(Sc2cnc(NC(=O)c3ccc(CNC(C)C(C)C)cc3)s2)cc1C(=O)N1CCN(C(C)=O)CC1 (stereo not given),,2.64 µM (active)
CNC(=O)c1ccc(-c2cnc3ncc(Cc4ccc5ncccc5c4)n3n2)cc1F,-3.88%,
Cc1[nH]nc2ccc(-c3cncc(OC[C@@H](N)Cc4ccccc4)c3)cc12,,4.69 µM (active)
O=C(O)CO.[NH2-].[NH2-].[Pt+2],24.9%,
C[C@@]12O[C@@H](C[C@]1(O)CO)n1c3ccccc3c3c4c(c5c6ccccc6n2c5c31)CNC4=O,,7.43 µM (active)
Nc1nccc(Oc2ccc(NC(=O)c3c[nH]cc(-c4ccc(F)cc4)c3=O)cc2F)c1Cl,,18.7 µM (active)
C=CC(=O)Nc1cc2c(Nc3ccc(F)c(Cl)c3)ncnc2cc1C#CC(C)(C)N1CCN(C)CC1,,9.35 µM (active)
Nc1ncnc2c1c(-c1cnc3[nH]ccc3c1)nn2C1CCCC1,,0.935 µM (active)
O=c1[nH]c(=O)n(C2CCCO2)cc1F (stereo not given),22.8% [at 92.7 µM],
O=c1c2ccccc2nc2n1CCc1c-2[nH]c2ccccc12,8.44%,
Clc1cccc(-c2nnnn2Cc2cccnc2)c1Cl,8.43%,
Cc1cc(Nc2cc(N3CCN(C)CC3)nc(Sc3ccc(NC(=O)C4CC4)cc3)n2)n[nH]1,,11.8 µM (active)
